# From PubChem BioAssay (Tox21)
# Results filed as inconclusive are left out. Values without a mark were called inactive. The source made the active and inactive calls. Calls come from the whole dose curve; as a rule, active = well fitted cell-killing curve with a large enough effect in the repeat runs; inconclusive = weak or mixed curves, or effect the other way; inactive = flat fitted curve, though single readings scatter.
# Experiment: qHTS RealTime-Glo MT Cell Viability Assay in HepG2 cells - 40 hour (AID 1224870); note: nearly all actives have a fitted effect of over 50% in size
# Conditions: RealTime-Glo luminescence; series mostly up to 76.8 µM; activity change, negative = cytotoxic: at the top concentration
# Summary of the method: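 HepG2 cells (600/well) mixed with RealTime-Glo MT reagent, settled 5 h at 37 C/5% CO2 before compound addition. Nonlytic NanoLuc luminescence from viable-cell prosubstrate reduction read repeatedly during 40 h treatment at 37 C.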
# % is set by controls: 0 for no effect and ±100 for the full control effect; potency is the fitted concentration of half-maximal effect.
SMILES,"activity change, negative = cytotoxic",Potency
NC1[C@H]2CN(c3nc4c(cc3F)c(=O)c(C(=O)O)cn4-c3ccc(F)cc3F)C[C@@H]12 (stereo not given in full),-8.82% [at 35.3 µM],–
CCCCCCCCCCCCCCN(CCO)CCO,–,17.4 µM (active)
O=C(O)CCc1nc(-c2ccccc2)c(-c2ccccc2)o1,1.55% [at 35.3 µM],–
CC=C(Cl)Cl,-3.14%,–
CCCCC(CC)COP(=O)(O)O (stereo not given),-1.02%,–
C1C[C@@H]2[C@H]3CC[C@H](C3)[C@@H]2C1,-0.959%,–
CC/C=C1/OC(=O)c2ccccc21,0.131%,–
CNC(=O)c1cnn(-c2nc(N)c3ncn([C@@H]4O[C@H](CO)[C@@H](O)[C@H]4O)c3n2)c1,-1.73% [at 35.3 µM],–
COc1cc(C(=O)NCCCCCC(=O)O)cc(OC)c1OC,6.93% [at 35.3 µM],–
CN1CCCN=C1COC(=O)C(O)(c1ccccc1)C1CCCCC1 (stereo not given),1.84% [at 35.3 µM],–
CCCCCC[C@@H](O)C/C=C\CCCCCCCC(=O)O,6.23%,–
COc1ncnc(NS(=O)(=O)c2ccc(N)cc2)c1OC,-1.45% [at 35.3 µM],–
CCOC(=O)c1ccc(OCCN2C[C@H](O)[C@@H](O)[C@H](O)[C@H]2CO)cc1,1.74% [at 35.3 µM],–
CC(CCC(=O)O)C(=O)O (stereo not given),6.55%,–
COc1cc(Nc2c(C#N)cnc3cc(OCCCN4CCN(C)CC4)c(OC)cc23)c(Cl)cc1Cl,–,23.9 µM (active)
